Reference: PubChem BioAssay (EPA / NIEHS)
Records with an inconclusive call do not appear. The source made the active and inactive calls. Rule for the calls, unless noted: active = hit-call score of the fitted dose curve at least 0.9, where 1 is the maximum; inconclusive = response in the unintended direction; inactive = score below 0.9.

Key:
[1] = ATG_GLI_CIS: Attagene CIS-FACTORIAL HepG2 Assay for human Zinc Finger Protein GLI1 (AID 2282945; active = hit-call score of the fitted dose curve at least 0.9, where 1 is the maximum; inactive = score below 0.9); conditions: HepG2, Attagene cis-factorial reporter mRNA, GLI element; actives raise or lower the signal
Method in brief: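 HepG2 cells transiently transfected with cis-promoter multiplexed reporter units report endogenous transcription factor activity. After 24 h chemical exposure, reporter mRNA was quantified by RT-PCR, 6-FAM labelling, HpaI digestion and capillary electrophoresis, with bidirectional fitting against DMSO.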

[2] = ATG_GRE_CIS: Attagene CIS-FACTORIAL HepG2 Assay for human Glucocorticoid Response Elements (GRE) (AID 2282947; active = hit-call score of the fitted dose curve at least 0.9, where 1 is the maximum; inactive = score below 0.9); conditions: HepG2 GRE cis-reporter, Attagene multiplex mRNA; actives raise or lower the signal
Method in brief: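 Cells (HepG2) bearing transfected cis-promoter reporter transcription units were treated with chemical for 24 hours. Reporter mRNA was measured via RT-PCR with capillary electrophoresis, and activity was fitted in both directions relative to DMSO.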

[3] = ATG_M_32_CIS: Attagene CIS-FACTORIAL HepG2 Assay for M32 Transcription Factor (Internal Marker) (AID 2282949; active = hit-call score of the fitted dose curve at least 0.9, where 1 is the maximum; inactive = score below 0.9;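 note: background control marker of the multiplexed CIS panel rather than a real target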); conditions: HepG2 Attagene cis-factorial M32 reporter, mRNA; actives raise or lower the signal
Method in brief: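 HepG2 transfectants (cis-regulated reporter transcription units) dosed 24 h. Reporter mRNA by RT-PCR plus CE, analysed as gain or loss relative to DMSO.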

[4] = ATG_MRE_CIS: Attagene CIS-FACTORIAL HepG2 Assay for human Metal Responsive Element (MRE) (AID 2282954; active = hit-call score of the fitted dose curve at least 0.9, where 1 is the maximum; inactive = score below 0.9); conditions: HepG2 MRE cis-reporter transcription, Attagene multiplex; actives raise or lower the signal
Method in brief: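 Cells were transfected with cis-promoter reporter transcription units, then dosed for 24 h. RNA was reverse-transcribed, amplified, fluorescently labelled and resolved by capillary electrophoresis, and activity was fitted in both directions relative to DMSO.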

[5] = ATG_M_32_TRANS: Attagene TRANS-FACTORIAL HepG2 Assay for M32 Transcription Factor (Internal Marker) (AID 2282984); conditions: HepG2 Attagene TRANS M32 internal marker reporter;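 note: transcript level of a background control reporter unit measured by RT-PCR and capillary electrophoresis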
Method in brief: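 After 24 h dosing of transfected HepG2 cells, total RNA was reverse-transcribed, reporter sequences PCR-amplified, 6-FAM labelled by primer extension and HpaI-digested before capillary electrophoresis. Signal increase over DMSO was fitted.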

[6] = biological target: Nuclear respiratory factor 1 (Homo sapiens) (UniProt Q16656); test: ATG_NRF1_CIS: Attagene CIS-FACTORIAL HepG2 Assay for human Nuclear Respiratory Factor 1 (NRF1) Orphan Gene (AID 2282987; active = hit-call score of the fitted dose curve at least 0.9, where 1 is the maximum; inactive = score below 0.9); conditions: HepG2 NRF1 cis-element reporter, Attagene multiplex; actives raise or lower the signal
Nuclear respiratory factor 1 (Homo sapiens), sequence (Q16656 whole entry, looked up): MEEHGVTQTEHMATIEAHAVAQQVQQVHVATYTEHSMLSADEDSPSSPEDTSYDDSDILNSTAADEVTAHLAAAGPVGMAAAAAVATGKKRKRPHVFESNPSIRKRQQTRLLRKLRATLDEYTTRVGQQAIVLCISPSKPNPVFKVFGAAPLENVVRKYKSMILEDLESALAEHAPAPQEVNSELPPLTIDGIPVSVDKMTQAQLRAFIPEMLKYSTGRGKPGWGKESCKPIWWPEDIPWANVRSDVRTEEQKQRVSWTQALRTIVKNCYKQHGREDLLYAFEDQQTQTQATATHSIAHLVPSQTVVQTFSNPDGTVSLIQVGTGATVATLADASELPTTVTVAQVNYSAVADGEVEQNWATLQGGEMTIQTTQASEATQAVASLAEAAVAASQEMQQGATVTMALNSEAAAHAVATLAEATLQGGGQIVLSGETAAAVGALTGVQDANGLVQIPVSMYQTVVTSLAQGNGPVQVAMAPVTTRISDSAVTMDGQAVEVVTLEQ
Method in brief: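 Endogenous NRF1-driven reporter transcription in transfected HepG2 cells after 24 h treatment. Readout: RT-PCR products, 6-FAM labelled and resolved by capillary electrophoresis; changes fitted both directions relative to DMSO.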

[7] = ATG_NF_kB_CIS: Attagene CIS-FACTORIAL HepG2 Assay for human Nuclear Factor Kappa B (NF-kB) (AID 2282991; active = hit-call score of the fitted dose curve at least 0.9, where 1 is the maximum; inactive = score below 0.9); conditions: HepG2 Attagene cis-factorial NF-kB reporter mRNA; actives raise or lower the signal
Method in brief: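 Readout is reporter transcript level, gain or loss versus DMSO, measured 24 h post-dose via RT-PCR, fluorescent labelling and capillary electrophoresis. Human HepG2 liver cells carried transiently transfected CIS reporter constructs reflecting endogenous factors.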

[8] = TOX21_p53_BLA_p2_viability: Viability Assessment in the Tox21 HCT-116 p53 Agonism Beta-lactamase Assay, Phase 2 (AID 2283591);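 note: compound exposure lasted 16 h at 37 °C; actives lower the ATP signal meaning cytotoxicity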
Method in brief: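 HCT-116 p53-bla cells (4000/well) rested 5 h at 37C, then received compounds in DMSO (217-fold dilution) for 16 h at 37C, 5% CO2. After the CCF4 read, CellTiter-Glo was added; ATP luminescence was read after 30 min at room temperature.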

[9] = biological target: Cellular tumor antigen p53 (Homo sapiens) (UniProt P04637); test: TOX21_p53_BLA_p3_ratio: Tox21 HCT-116 p53 Agonism Beta-lactamase Assay, Ratio, Phase 3 (AID 2283596)
Cellular tumor antigen p53 (Homo sapiens), sequence (P04637 whole entry, looked up): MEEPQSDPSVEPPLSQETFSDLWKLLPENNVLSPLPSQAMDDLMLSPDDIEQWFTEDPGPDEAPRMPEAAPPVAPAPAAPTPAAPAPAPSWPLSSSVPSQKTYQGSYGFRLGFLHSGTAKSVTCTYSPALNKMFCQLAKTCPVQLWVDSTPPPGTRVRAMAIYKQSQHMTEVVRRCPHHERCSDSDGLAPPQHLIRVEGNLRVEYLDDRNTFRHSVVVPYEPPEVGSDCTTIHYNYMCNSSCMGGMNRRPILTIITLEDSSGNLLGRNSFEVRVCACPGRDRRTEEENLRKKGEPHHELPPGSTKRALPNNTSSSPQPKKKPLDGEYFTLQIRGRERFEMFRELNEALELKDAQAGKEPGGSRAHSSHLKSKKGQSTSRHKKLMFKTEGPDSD
Method in brief: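 Cells were seeded at 4000/well, rested 5 h at 37C, then dosed with DMSO compound solutions (217-fold dilution) for 16 h. CCF4-AM substrate was loaded for 2 h at room temperature, and the 460/530 nm emission ratio was fitted for gain of signal versus DMSO.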

[10] = TOX21_p53_BLA_p5_viability: Viability Assessment in the Tox21 HCT-116 p53 Agonism Beta-lactamase Assay, Phase 5 (AID 2283600)
Method in brief: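 Viability is taken from cellular ATP content, measured by luciferase luminescence in the same wells after the beta-lactamase ratio read. Cells are seeded at 4000 per well and exposed to DMSO-dissolved compounds, diluted 217-fold, for 16 h.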

[11] = ATG_RORE_CIS: Attagene CIS-FACTORIAL HepG2 Assay for human RAR-related Orphan Receptor Element (RORE) (AID 2282959; active = hit-call score of the fitted dose curve at least 0.9, where 1 is the maximum; inactive = score below 0.9); conditions: HepG2 Attagene cis-factorial RORE reporter, mRNA; actives raise or lower the signal
Method in brief: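 RORE reporter transcripts reflecting endogenous factor activity were read after 24 h compound exposure of transfected HepG2 cells, using reverse transcription, PCR, fluorescent labelling and capillary electrophoresis sizing. Gain or loss fitted against DMSO.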

[12] = biological target: human Peroxisome Proliferator-activated Receptor alpha (PPARa), PPARA (gene 5465) (UniProt Q07869); test: ATG_PPARa_TRANS: Attagene TRANS-FACTORIAL HepG2 Assay for human Peroxisome Proliferator-activated Receptor alpha (PPARa) (AID 2283001)
human Peroxisome Proliferator-activated Receptor alpha (PPARa), PPARA (gene 5465), sequence (Q07869 whole entry, looked up): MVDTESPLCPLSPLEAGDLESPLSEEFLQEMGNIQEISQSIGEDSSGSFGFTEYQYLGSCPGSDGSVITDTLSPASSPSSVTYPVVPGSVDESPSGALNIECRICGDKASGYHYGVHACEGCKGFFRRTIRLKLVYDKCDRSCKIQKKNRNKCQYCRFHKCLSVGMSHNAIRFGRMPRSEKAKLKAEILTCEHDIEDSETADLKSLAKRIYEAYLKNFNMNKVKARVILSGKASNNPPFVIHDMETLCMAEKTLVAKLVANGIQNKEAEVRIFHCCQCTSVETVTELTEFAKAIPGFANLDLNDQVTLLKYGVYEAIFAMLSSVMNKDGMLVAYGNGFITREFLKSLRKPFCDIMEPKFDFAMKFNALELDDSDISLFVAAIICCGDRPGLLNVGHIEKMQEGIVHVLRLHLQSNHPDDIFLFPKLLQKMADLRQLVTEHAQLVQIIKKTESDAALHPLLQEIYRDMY
Method in brief: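 Cells (HepG2) are transfected with multiple reporter transcription units, exposed to chemical for 24 h, then total RNA is reverse-transcribed and amplified. Labelled products are quantified by capillary electrophoresis; induction is referenced to DMSO.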

[13] = biological target: Retinoic acid receptor RXR-alpha (Homo sapiens) (UniProt P19793); test: ATG_RXRa_TRANS: Attagene TRANS-FACTORIAL HepG2 Assay for human Retinoid X Receptor alpha (RXRa) (AID 2283012)
Retinoic acid receptor RXR-alpha (Homo sapiens), sequence (P19793 whole entry, looked up, the tested form may be a part): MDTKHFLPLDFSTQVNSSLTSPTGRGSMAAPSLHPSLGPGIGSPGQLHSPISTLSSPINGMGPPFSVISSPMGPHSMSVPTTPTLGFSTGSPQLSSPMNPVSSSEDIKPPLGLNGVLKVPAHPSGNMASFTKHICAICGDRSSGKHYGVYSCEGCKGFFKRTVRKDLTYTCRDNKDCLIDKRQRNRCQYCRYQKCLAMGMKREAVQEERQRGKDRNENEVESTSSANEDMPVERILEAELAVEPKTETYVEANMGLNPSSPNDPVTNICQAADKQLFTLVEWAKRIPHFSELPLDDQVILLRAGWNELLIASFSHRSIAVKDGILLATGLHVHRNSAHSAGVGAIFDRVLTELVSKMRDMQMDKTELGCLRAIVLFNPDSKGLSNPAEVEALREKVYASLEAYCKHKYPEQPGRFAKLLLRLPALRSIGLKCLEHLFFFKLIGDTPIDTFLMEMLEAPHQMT
Method in brief: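 Measures exogenous chimeric NR-GAL4 activity in transfected HepG2 liver cells after 24 h of dosing. Induced reporter mRNA was detected by RT-PCR with capillary electrophoresis, and gain of signal was analysed against DMSO.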

[14] = biological target: human Retinoid X Receptor beta (RXRb), RXRB (gene 6257) (UniProt P28702); test: ATG_RXRb_TRANS: Attagene TRANS-FACTORIAL HepG2 Assay for human Retinoid X Receptor beta (RXRb) (AID 2283013)
human Retinoid X Receptor beta (RXRb), RXRB (gene 6257), sequence (P28702 whole entry, looked up, the tested form may be a part): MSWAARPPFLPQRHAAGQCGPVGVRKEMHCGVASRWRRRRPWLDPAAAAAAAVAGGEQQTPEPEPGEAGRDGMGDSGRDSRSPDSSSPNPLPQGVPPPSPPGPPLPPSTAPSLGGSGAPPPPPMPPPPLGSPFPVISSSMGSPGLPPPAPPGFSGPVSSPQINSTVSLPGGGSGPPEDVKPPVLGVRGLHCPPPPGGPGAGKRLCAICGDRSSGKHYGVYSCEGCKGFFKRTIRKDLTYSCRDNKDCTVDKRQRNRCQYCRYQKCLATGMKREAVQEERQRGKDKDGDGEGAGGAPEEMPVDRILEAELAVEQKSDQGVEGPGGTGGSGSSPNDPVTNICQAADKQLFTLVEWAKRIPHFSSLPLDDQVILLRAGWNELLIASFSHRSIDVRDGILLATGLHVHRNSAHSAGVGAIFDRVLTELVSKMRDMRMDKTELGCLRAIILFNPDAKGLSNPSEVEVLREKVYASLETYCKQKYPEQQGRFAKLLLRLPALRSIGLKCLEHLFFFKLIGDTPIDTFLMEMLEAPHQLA
Method in brief: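 Chimeric receptor-Gal4 activity was assessed in transiently transfected human HepG2 cells after 24 h exposure. Transcripts from GAL4-UAS reporters were quantified by fluorescent RT-PCR and capillary electrophoresis, with DMSO as negative control and baseline.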

[15] = biological target: Cellular tumor antigen p53 (Homo sapiens) (UniProt P04637); test: TOX21_p53_BLA_p5_ratio: Tox21 HCT-116 p53 Agonism Beta-lactamase Assay, Ratio, Phase 5 (AID 2283599)
Method in brief: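 HCT-116 cells carrying a p53-inducible beta-lactamase reporter were seeded at 4000 cells/well and dosed after 5 h with compound in DMSO (217-fold dilution). After 16 h at 37C, CCF4-AM substrate was added for 2 h, and the 460/530 nm emission ratio was scored as gain-of-signal versus DMSO.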

[16] = biological target: Cellular tumor antigen p53 (Homo sapiens) (UniProt P04637); test: TOX21_p53_BLA_p4_ratio: Tox21 HCT-116 p53 Agonism Beta-lactamase Assay, Ratio, Phase 4 (AID 2283601)
Method in brief: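 HCT116 cells carrying an inducible beta-lactamase reporter were plated at 4000 cells/well, rested 5 h, then exposed to compounds in DMSO (217-fold dilution) for 16 h at 37C. CCF4-AM substrate was loaded 2 h at room temperature; 460/530 nm emission ratio scored gain-of-signal versus DMSO.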

[17] = biological target: Retinoic acid receptor alpha (Homo sapiens) (UniProt P10276); test: ATG_DR5_RAR_CIS: Attagene CIS-FACTORIAL HepG2 Assay for human Retinoic Acid Receptor Alpha (RARE), DR5 submotif (AID 2282934; active = hit-call score of the fitted dose curve at least 0.9, where 1 is the maximum; inactive = score below 0.9); conditions: HepG2 Attagene cis-factorial RARE DR5 reporter, mRNA; actives raise or lower the signal
Retinoic acid receptor alpha (Homo sapiens), sequence (P10276 whole entry, looked up): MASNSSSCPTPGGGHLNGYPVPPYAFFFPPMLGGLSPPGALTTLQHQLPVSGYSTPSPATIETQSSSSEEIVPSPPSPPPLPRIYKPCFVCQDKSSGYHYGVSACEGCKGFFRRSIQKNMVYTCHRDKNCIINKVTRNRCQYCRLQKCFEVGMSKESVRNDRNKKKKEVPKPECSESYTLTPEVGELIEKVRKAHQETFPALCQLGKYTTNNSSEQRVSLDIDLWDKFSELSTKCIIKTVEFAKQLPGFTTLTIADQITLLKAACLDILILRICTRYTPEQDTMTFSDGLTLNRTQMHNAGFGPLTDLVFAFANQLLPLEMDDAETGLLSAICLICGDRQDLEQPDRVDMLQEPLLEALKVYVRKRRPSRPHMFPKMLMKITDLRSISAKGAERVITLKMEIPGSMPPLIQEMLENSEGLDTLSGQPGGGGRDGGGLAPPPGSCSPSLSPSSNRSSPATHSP
Method in brief: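 HepG2 cells transiently transfected with multiplexed reporter units under cis (DR5 RARE) promoters, so endogenous transcription factor activity is measured. After 24 h compound exposure, reporter mRNA is quantified by RT-PCR with fluorescent labelling and capillary electrophoresis; bidirectional fitting versus DMSO.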

[18] = biological target: Hepatocyte nuclear factor 3-beta (Homo sapiens) (UniProt Q9Y261); test: ATG_FoxA2_CIS: Attagene CIS-FACTORIAL HepG2 Assay for human Forkhead box A2 (FOXA2) (AID 2282942; active = hit-call score of the fitted dose curve at least 0.9, where 1 is the maximum; inactive = score below 0.9); conditions: HepG2 cis-reporter transcription factor activity, 24 h; actives raise or lower the signal
Hepatocyte nuclear factor 3-beta (Homo sapiens), sequence (Q9Y261 whole entry, looked up): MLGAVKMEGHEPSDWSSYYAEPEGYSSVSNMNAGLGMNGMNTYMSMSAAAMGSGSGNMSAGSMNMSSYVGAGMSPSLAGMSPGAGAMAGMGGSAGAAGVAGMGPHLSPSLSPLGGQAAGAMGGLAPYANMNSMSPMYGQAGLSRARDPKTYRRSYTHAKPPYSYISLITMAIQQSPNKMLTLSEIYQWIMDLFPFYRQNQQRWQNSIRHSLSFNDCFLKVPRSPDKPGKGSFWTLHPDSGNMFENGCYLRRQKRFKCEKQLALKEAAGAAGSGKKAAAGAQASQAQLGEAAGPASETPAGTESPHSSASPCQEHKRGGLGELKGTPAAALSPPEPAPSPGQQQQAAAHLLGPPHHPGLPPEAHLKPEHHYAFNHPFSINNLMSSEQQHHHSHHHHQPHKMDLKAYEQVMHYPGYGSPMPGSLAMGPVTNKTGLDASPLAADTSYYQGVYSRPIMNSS
Method in brief: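 Endogenous transcription factor activity is captured via cis-element-driven reporter transcripts in transfected HepG2. Total RNA taken at 24 h post-dosing; labelled RT-PCR products resolved by capillary electrophoresis. Gain or loss fitted versus DMSO.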

[19] = ATG_PBREM_CIS: Attagene CIS-FACTORIAL HepG2 Assay for human Phenobarbital-responsive Enhancer Module (PBREM) (AID 2282955; active = hit-call score of the fitted dose curve at least 0.9, where 1 is the maximum; inactive = score below 0.9); conditions: HepG2 PBREM cis-reporter, Attagene multiplexed transcription; actives raise or lower the signal
Method in brief: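 Endogenous transcription factor activity was read from reporter transcripts in transiently transfected human HepG2 liver cells after 24 h dosing. RT-PCR products were fluorescently labelled, HpaI-cut and sized by capillary electrophoresis; activity fitted bidirectionally against DMSO baseline.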

[20] = biological target: Hepatocyte nuclear factor 4-alpha (Homo sapiens) (UniProt P41235); test: ATG_HNF4a_TRANS: Attagene TRANS-FACTORIAL HepG2 Assay for human Hepatocyte Nuclear Factor 4 alpha (HNF4a) (AID 2282982); conditions: HepG2 HNF4a transactivation reporter, mRNA readout
Hepatocyte nuclear factor 4-alpha (Homo sapiens), sequence (P41235 whole entry, looked up, the tested form may be a part): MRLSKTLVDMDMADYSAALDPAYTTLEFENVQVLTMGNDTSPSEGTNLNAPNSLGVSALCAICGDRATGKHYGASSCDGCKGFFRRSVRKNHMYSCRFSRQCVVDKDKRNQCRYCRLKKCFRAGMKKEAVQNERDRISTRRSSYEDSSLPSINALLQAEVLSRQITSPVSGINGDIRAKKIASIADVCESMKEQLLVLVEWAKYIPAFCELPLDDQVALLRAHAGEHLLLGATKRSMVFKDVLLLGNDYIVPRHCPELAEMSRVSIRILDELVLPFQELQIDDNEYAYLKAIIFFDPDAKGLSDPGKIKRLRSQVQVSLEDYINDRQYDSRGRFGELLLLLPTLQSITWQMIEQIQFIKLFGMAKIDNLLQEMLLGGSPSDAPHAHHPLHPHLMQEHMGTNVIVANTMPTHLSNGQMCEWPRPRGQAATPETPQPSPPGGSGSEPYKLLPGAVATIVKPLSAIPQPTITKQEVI
Method in brief: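 In this trans-factorial format, a chimeric HNF4a-GAL4 fusion drives a GAL4-UAS reporter in transfected HepG2 liver cells. After 24 h treatment, reporter mRNA induction is measured by RT-PCR with capillary electrophoresis, relative to DMSO.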

Measured: AC50

CN(C)CCC(c1ccc(Cl)cc1)c1ccccn1 (configuration not stated)
inactive: [1] | [2] | [3] | [4] | [5] | [6] | [7] | [8] | [9] | [10]

CCO[Si](OCC)(OCC)c1ccccc1
not listed: [1] | [6] | [7] | [17] | [18] | [19] | [20]
inactive: all other assays above

COc1c2occc2cc2ccc(=O)oc12
active: [14] 100 µM
not listed: [1] | [5] | [6] | [7] | [11] | [19] | [20]
inactive: all other assays above

O=C(O)c1nc(Cl)c(Cl)c(Cl)c1Cl
inactive: [17] | [1] | [2] | [3] | [19] | [11] | [20] | [5] | [6] | [12]

Cc1cc(C)c(S(=O)(=O)O)cc1N=Nc1cc(S(=O)(=O)O)c2ccccc2c1O
not listed: [2] | [3] | [4] | [7] | [13] | [15] | [17]
inactive: all other assays above

CCCCCCCCCC/C=C/C1CC(=O)OC1=O (configuration not stated)
not listed: [6] | [17] | [20]
inactive: all other assays above

O=C(O)Cc1c[nH]c2ccccc12
active: [14] 73.7 µM
not listed: [1] | [4] | [6] | [7] | [17]
inactive: all other assays above

COC(=O)c1ccccc1
not listed: [1] | [2] | [12] | [14] | [15] | [17] | [19]
inactive: all other assays above

CC1=NN(c2cc(Cl)c(S(=O)(=O)O)cc2Cl)C(=O)C1N=Nc1ccc(S(=O)(=O)O)cc1 (configuration not stated)
not listed: [2] | [5] | [12] | [13] | [17] | [19] | [20]
inactive: all other assays above

O=C(C(=O)c1ccccc1)c1ccccc1
inactive: [18] | [2] | [4] | [19] | [20] | [5] | [6] | [7] | [9] | [16]

c1cc[c]([Bi]([c]2ccccc2)[c]2ccccc2)cc1
inactive: [18] | [2] | [3] | [4] | [19] | [20] | [6] | [7] | [13]
active: [14] 7.42 µM
